Data taken from PubChem BioAssay (NCATS).
Inconclusive results are not listed. Calls of active or inactive are those of the source. Calls come from the whole dose curve; as a rule, active = well fitted cell-killing curve with a large enough effect; inconclusive = small, poorly fitted or top-dose-only effect; inactive = no such curve, though single readings can be large or run the other way.

Experiment: qHTS of pediatric cancer cell lines to identify multiple opportunities for drug repurposing: Primary screen for SJ-GBM2 cells (AID 1347091)
Details: SJ-GBM2 viability, CellTiter-Glo luminescence, 48 h; series mostly up to 46 µM; activity change, negative = cytotoxic: at the top concentration
Text: Drug repurposing or repositioning has been offered as a strategy for drug development in oncology programs. This approach has special potential for childhood cancers and other rare or orphan diseases, where the expected return on new drug development has been a disincentive to pharmaceuticals.
In this project we exploit the poly-pharmacology of drugs to discover new indications via phenotypic screening of a panel of 19 well-characterized cell lines derived from solid tumors seen in children and adolescents. The goal is to identify approved drugs with previously unrecognized anticancer properties that has the potential to reveal new mechanisms and biological processes involved in carcinogenesis or drug resistance. We employed a titration-based paradigm (quantitative high-throughput screening or qHTS), where all compounds were tested at multiple concentrations for their effect on cell viability. Concentration-response curves (CRCs) were derived directly from the primary screen, and both potency and efficacy values were used to identify compounds with robust bioactivity profiles. We screened the NIH Chemical Genomics Center (NCGC) Pharmaceutical Collection (NPC) and Mechanism Interrogation Plate (MIPE) small molecule collections of approved and investigational compounds against these cell lines; and measured metabolically active cells after 48 hours of compound treatment as a proxy for cell viability.
Assay Submitter: Nathalia J. Martinez, National Center for Advancing Translational Sciences, National Institutes of Health, Rockville, MD, USA; email: natalia.martinez@nih.gov
[1] Shen, M et al. Quantitative high-throughput phenotypic screening of pediatric cancer cell lines identifies multiple opportunities for drug repurposing. Oncotarget 2017 Dec 19;9(4):4758-4772. PMID 29435139.
The cells were obtained from University of North Carolina (UNC), Pediatric Preclinical Testing Program (PPT), and Coriell Institute (CI).
qHTS cell viability assay:
Cells were assayed in growth media at a density of 500-1,000 cells/well. Five microliters of cells were dispensed into 1,536-well, white, solid-bottom, TC-treated plates (Greiner Bio One) using a multidrop dispenser and incubated at 37 degrees C, 5% CO2, under a humidified atmosphere for 5 hours. Twenty-three nanoliters of compounds and controls (neutral control DMSO or positive control bortezomib at final concentration of 2.3 µM) were subsequently transferred by Kalypsys pintool. For primary screens, the MIPE collection was tested at 11-point dilutions (final concentrations range from 0.78 nM to 46 µM) and the NPC collection at 8-point dilutions (final concentrations range from 0.59 nM to 46 µM). Compounds tested in follow-up screens were assayed at 11-point dilutions. Cells were incubated for 48 hours, followed by addition of 3 uL of CellTiter-Glo (Promega). After a 15 min incubation at room temperature, samples were analyzed for luminescence intensity using a ViewLux High-throughput CCD imager equipped with clear filters.
Potency is the fitted concentration of half-maximal effect.

Compound	Potency	activity change, negative = cytotoxic
CC(=O)OCC1=C(C(=O)O)N2C(=O)[C@@H](N)[C@@H]2SC1	2.35 µM (active)	
C1=C2CCCN[C@H]2[C@@H]2C[C@H]1[C@@H]1CCCCN1C2		3.44% (inactive)
CN(C)[C@@H]1C(=O)C(C(N)=O)=C(O)[C@@]2(O)C(=O)C3=C(O)c4c(O)cccc4[C@@](C)(O)[C@H]3[C@H](O)[C@@H]12		49.8% (inactive)
C[C@]12CC[C@H]3[C@@H](CCC4=CC(=O)CC[C@@]43C)[C@H]1CC[C@H]2OC(=O)CCC1CCCC1		-4.11% (inactive)
CN[C@@H](C)[C@H](O)c1ccccc1		-1.8% (inactive)
O=S(=O)(F)Cc1ccccc1		6.97% (inactive)
C=CCC1=C(C)C(OC(=O)C2C(C=C(C)C)C2(C)C)CC1=O (stereo not given)	30.6 µM (active)	
Cc1cc(O)ccc1Cl		23.1% (inactive)
COC(C)(C)CCCC(C)C/C=C/C(C)=C/C(=O)OC(C)C (stereo not given)		18.6% (inactive)
CC(=Cc1csc(C)n1)[C@@H]1C[C@H]2O[C@]2(C)CCC[C@H](C)[C@@H](O)[C@@H](C)C(=O)C(C)(C)[C@@H](O)CC(=O)O1	0.0296 µM (active)	
Oc1ccc2c3c1O[C@H]1[C@@H](O)C=C[C@H]4[C@@H](C2)NCC[C@@]341		4.05% [at 92.7 µM] (inactive)
CN1[C@H]2CC(O)C[C@H]1[C@H]1O[C@H]12 (stereo not given in full)	9.35 µM (active)	
O=C(Oc1ccc([N+](=O)[O-])cc1)N1CCC(C(O)(c2ccc3c(c2)OCO3)c2ccc3c(c2)OCO3)CC1		6.16% (inactive)
CC[C@@H]1[C@@H](C)O[C@@](O)([C@@H](C)[C@H](O)[C@H](C)[C@H]2OC(=O)C=CC=C[C@@H](C)[C@@H]([C@@H](C)[C@@H](O)[C@H](C)[C@@]3(O)C[C@H](O[C@H]4C[C@H](O)[C@H](O)[C@H](C)O4)[C@H](CC)[C@@H](C)O3)OC(=O)C=CC=C[C@@H]2C)C[C@H]1O[C@H]1C[C@H](O)[C@H](O)[C@H](C)O1	0.526 µM (active)	
O=S(=O)(CC1CS1)c1ccc(Oc2ccccc2)cc1 (stereo not given)	26.4 µM (active)	
Nc1ccc(Cl)cc1N		11% [at 92.7 µM] (inactive)
CCCCOC(=O)c1ccccc1C(=O)OCc1ccccc1		27.3% [at 92.7 µM] (inactive)
C[C@H]1CCCC=CC2C[C@H](O)C[C@@H]2[C@H](O)C=CC(=O)O1 (stereo not given in full)	0.001 µM (active)	
Cc1ccccc1-n1c(Cn2cnc3c(N)ncnc32)nc2cccc(C)c2c1=O	0.187 µM (active)	
O=C(Oc1ccc([N+](=O)[O-])cc1)N1CCN(Cc2cccc(Oc3ccccc3)c2)CC1		-15.6% (inactive)

Compound	Potency	activity change, negative = cytotoxic
COc1ccc2c(c[n+](C)c3c4cc5c(cc4ccc23)OCO5)c1OC	11.8 µM (active)	
Oc1ccc2c3c1O[C@H]1c4[nH]c5c(c4C[C@@]4(O)[C@@H](C2)N(CC2CC2)CC[C@]314)C[C@@]1(O)[C@H]2Cc3ccc(O)c4c3[C@@]1(CCN2CC1CC1)[C@H]5O4		19.6% (inactive)
CC=C(C)C(=O)O[C@H]1C(C)=C2[C@@H]3OC(=O)[C@@](C)(O)[C@@]3(O)[C@@H](OC(=O)CCC)C[C@](C)(OC(C)=O)[C@@H]2[C@@H]1OC(=O)CCCCCCC	0.0418 µM (active)	
CC(N[C@H]1C[C@H]1c1ccccc1)c1ccc2c(c1)OCCO2 (stereo not given in full)		32.9% (inactive)
C[C@]12COC(=O)C[C@@H]1CC[C@@H]1[C@H]2CC[C@@]2(C)[C@H]1CC[C@]2(C)O		18.5% (inactive)
CC(C)(O)C=CC(=O)[C@](C)(O)[C@H]1[C@H](O)C[C@]2(C)[C@@H]3CC=C4[C@@H](C=C(O)C(=O)C4(C)C)[C@]3(C)C(=O)C[C@@]12C	0.209 µM (active)	
CC[C@@]1(O)C(=O)OCc2c1cc1n(c2=O)Cc2cc3ccccc3nc2-1	0.0105 µM (active)	
CC(C)(C)[C@]1(O)C[C@@H]2OC(=O)C[C@@]23C(=O)O[C@@H]2OC(=O)[C@H](O)C213 (stereo not given in full)		0.165% (inactive)
CS(=O)(=O)c1ccc(C(=O)C2C(=O)CCCC2=O)c([N+](=O)[O-])c1		28.6% [at 92.7 µM] (inactive)
O=S(=O)(O)C(F)(F)C(F)(F)C(F)(F)C(F)(F)C(F)(F)C(F)(F)C(F)(F)C(F)(F)F		-7.29% [at 92.7 µM] (inactive)
CC[C@@H](C(N)=O)N1CCCC1=O		1.17% (inactive)
CN(C)NC(=O)CCC(=O)O		7.05% (inactive)
COC(=O)c1cncn1C(C)c1ccccc1 (stereo not given)		-10.4% (inactive)
CC(C)NCC(O)c1ccc([N+](=O)[O-])cc1 (stereo not given)		3.66% (inactive)
O=C1CCC[C@@H]2[C@H]3CCCN4CCC[C@@H](CN12)[C@@H]34		5.44% (inactive)
O=C(O)COc1ccccc1		24% (inactive)
COc1ccc2c(c1)[C@]13CCCCC1C(C2)N(C)CC3 (stereo not given in full)		2% (inactive)
O=[N+]([O-])/N=C1\NCCN1Cc1ccc(Cl)nc1		10.8% (inactive)
O=C(Nc1ccccc1-c1ccc(Cl)cc1)c1cccnc1Cl		22.4% [at 92.7 µM] (inactive)
CC(C)N(CCNC(=O)CN1CCCC1=O)C(C)C		-2.93% (inactive)
